For 21 molecules, growth inhibition results are on record in PubChem BioAssay (NCI).

“And” between values parts separate entries of the source, which are not always exact repeats. Identical values can stand only once. The panel holds about 79,000 compounds, 15% with a hit somewhere; the sample as a whole holds those more often. Where a structure was tested more than once in an assay, its records may differ in their call. The source made the active and inactive calls. Rule as the data show it: active = growth inhibition above about 70%; inactive = the rest.

Experiment [1] in a line: NCI Yeast Anticancer Drug Screen. Data for the rad50 strain (AID 155).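 Also: 0% = growth of vehicle-only cultures of the same strain.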 To be noted: S. cerevisiae rad50 strain growth inhibition; at 50.0 µM; stronger effect = higher value. Put shortly:
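Growth of the mutant yeast was measured after compound exposure and referenced to vehicle-treated cultures.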

A short description of experiment [2]: NCI Yeast Anticancer Drug Screen. Data for the mec2-1 strain (AID 157). To be noted: S. cerevisiae mec2-1 strain, at 50.0 µM, stronger effect = higher value. Put shortly: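 Yeast mec2-1 mutant treated with compound. Readout: growth inhibition vs vehicle controls.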
A short description of experiment [3]: NCI Yeast Anticancer Drug Screen. Data for the sgs1 mgt1 strain (AID 161).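 Also: 0% = growth of cultures given vehicle only.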 As to conditions: S. cerevisiae sgs1 mgt1 strain, at 50.0 µM, stronger effect = higher value. Put shortly:
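Mutant yeast exposed to compound; growth scored against vehicle-only wells.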

Experiment [4] can be described thus: NCI Yeast Anticancer Drug Screen. Data for the cln2 rad14 strain (AID 165).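 Also: 0% = growth equal to vehicle treated cultures.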 To be noted: S. cerevisiae cln2 rad14 strain, at 50.0 µM, stronger effect = higher value. The method, boiled down:
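cln2 rad14 yeast strain; compound exposure; growth inhibition read vs vehicle controls.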

Experiment [5] is described as follows: NCI Yeast Anticancer Drug Screen. Data for the bub3 strain (AID 167). To be noted: S. cerevisiae bub3 mutant strain, at 50.0 µM, stronger effect = higher value. Put shortly: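 Whole-cell yeast assay. The mutant strain was incubated with compounds, and growth inhibition was determined by comparison with vehicle-treated cells.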
Experiment [6] is described as follows: NCI Yeast Anticancer Drug Screen. Data for the mlh1 rad18 strain (AID 175). As to conditions: S. cerevisiae mlh1 rad18 strain growth inhibition; at 50.0 µM; stronger effect = higher value. The method, boiled down:
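Yeast w/ defined DNA-repair lesions; compound exposure; growth vs vehicle controls → % inhibition.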

For the molecule `CC(=O)SCCC(NC(=S)Nc1ccccc1)P(=O)(Oc1ccccc1)Oc1ccccc1` (stereo unspecified), the growth inhibition in experiment [1] was -17.9% (inactive); in experiment [2], 10.3% (inactive); in experiment [3], 8.35% (inactive); in experiment [4], -11.9% (inactive); in experiment [5], -7.1% (inactive); in experiment [6], -10.3% (inactive).

Take `CC(C)CC(=O)[O-].CC(C)CC(=O)[O-].N.N.N.N.[Co+3].[O-][Cl+3]([O-])([O-])[O-]`: the growth inhibition is -0.8% (inactive) and -12.4% (inactive) in experiment [1]; 9.7% (inactive) and 11.6% (inactive) in experiment [2]; -28.9% (inactive) and -24.1% (inactive) in experiment [3]; 10.3% (inactive) and 1.35% (inactive) in experiment [4]; 15.8% (inactive) and -0.6% (inactive) in experiment [5]; -14.5% (inactive) and 2.55% (inactive) in experiment [6].

Turning to `COC(=O)Nc1nc2ccccc2[nH]1`, the growth inhibition in experiment [1] was -18.6% (inactive); in experiment [2] it was -4.4% (inactive); in experiment [3], -13% (inactive); in experiment [4], 4.2% (inactive); in experiment [5], 2.45% (inactive); in experiment [6], 7.15% (inactive).

With `N#CC(C#N)=Cc1cccc(C=C(C#N)C#N)c1`, the growth inhibition is -0.55% (inactive) in experiment [1]; -3.65% (inactive) in experiment [2]; 12.9% (inactive) in experiment [3]; 8.3% (inactive) in experiment [4]; 0.65% (inactive) in experiment [5]; -24.6% (inactive) in experiment [6].

Regarding `CCOC(=O)C1C2(C)NC(=O)C1(Cc1ccccc1)c1ccc(O)cc1O2` (stereo unspecified), the growth inhibition in experiment [1] is 4.05% (inactive); in experiment [2], 3.1% (inactive); in experiment [3], -13.1% (inactive); in experiment [4], 0.05% (inactive); in experiment [5] it was 2.5% (inactive); in experiment [6], -1.05% (inactive).

As for `C=CCC1(/C(=C\CC)CCC)C(=O)NC(=O)NC1=O`, the growth inhibition in experiment [1] was 15.1% (inactive); in experiment [2], -0.3% (inactive); in experiment [3], 1.75% (inactive); in experiment [4], -32% (inactive); in experiment [5] it was -0.2% (inactive); in experiment [6] it was 12.3% (inactive).

On to `N#C[C@H](OC1OC(COC2OC(CO)C(O)C(O)C2O)C(O)C(O)C1O)c1ccccc1` (stereo partly specified), for which the growth inhibition in experiment [1] is -34.5% (inactive); in experiment [2], -34.6% (inactive); in experiment [3] it was -20.6% (inactive); in experiment [4] it was -1.3% (inactive); in experiment [5] it was -29.1% (inactive); in experiment [6], -28.1% (inactive).

`O=[N+]([O-])c1cc(C2CCCCC2)c(O)c([N+](=O)[O-])c1`: the growth inhibition in experiment [1] was 47.3% (inactive) and 47.2% (inactive); in experiment [2], 26% (inactive) and 79.5% (active); in experiment [3] it was 18% (inactive) and 80.8% (active); in experiment [4], -8.75% (inactive) and 59.2% (inactive); in experiment [5] it was 21.2% (inactive) and 81.8% (active); in experiment [6], 26.4% (inactive) and 86.3% (active).

Regarding `CCCCC1(C(C)C)C(=O)NC(=O)N(C)C1=O` (stereo unspecified), the growth inhibition is -5.55% (inactive) in experiment [1]; 8.9% (inactive) in experiment [2]; 5.15% (inactive) in experiment [3]; -12.7% (inactive) in experiment [4]; 5.75% (inactive) in experiment [5]; 5.3% (inactive) in experiment [6].

As for `N=C(N)N1CCNc2ccccc2C1`, the growth inhibition in experiment [1] was 14.9% (inactive); in experiment [2], -10.2% (inactive); in experiment [3] it was -7.3% (inactive); in experiment [4], 28.8% (inactive); in experiment [5] it was -1.2% (inactive); in experiment [6], 6.3% (inactive).

With `CN1CC(NC(=O)N(CCCl)N=O)CC2c3cccc4c3c(cn4N=O)CC21` (stereo unspecified), the growth inhibition in experiment [1] is 17.8% (inactive); in experiment [2] it was 10.6% (inactive); in experiment [3] it was 21.4% (inactive); in experiment [4], 18.6% (inactive); in experiment [5] it was -3.7% (inactive); in experiment [6], 52.1% (inactive).

Regarding `NCCC1CCc2[nH]c3ccccc3c2C1` (stereo unspecified), the growth inhibition in experiment [1] was -7.3% (inactive); in experiment [2], -6.1% (inactive); in experiment [3], -0.5% (inactive); in experiment [4] it was -52.4% (inactive); in experiment [5], -15.3% (inactive); in experiment [6] it was -8.15% (inactive).

With `CCCCN1C(=O)C(=C/C=C/C=C2\Oc3ccccc3N2CCCS(=O)(=O)O)C(=O)N(CCCC)C1=S`, the growth inhibition in experiment [1] was 18% (inactive); in experiment [2], 2.9% (inactive); in experiment [3], 3.75% (inactive); in experiment [4] it was 15.7% (inactive); in experiment [5], -3.9% (inactive); in experiment [6], 27% (inactive).

Take `CC12CC3CC(C1)CC(N=[N+]=[N-])(C3)C2`: the growth inhibition was -16.4% (inactive) in experiment [1]; -1.3% (inactive) in experiment [2]; -2.65% (inactive) in experiment [3]; 1.3% (inactive) in experiment [4]; -0.95% (inactive) in experiment [5]; -2.6% (inactive) in experiment [6].

Turning to `Nc1c(S(=O)(=O)O)cc(Nc2ccc(S(=O)(=O)O)c(Nc3nc(Cl)nc(Cl)n3)c2)c2c1C(=O)c1ccccc1C2=O`, the growth inhibition is -14.3% (inactive) in experiment [1]; -31.8% (inactive) in experiment [2]; -27.4% (inactive) in experiment [3]; -14.3% (inactive) in experiment [4]; -32.7% (inactive) in experiment [5]; -37.9% (inactive) in experiment [6].

Turning to `O=[N+]([O-])c1cccc2cccc([N+](=O)[O-])c12`, the growth inhibition in experiment [1] was -7.45% (inactive); in experiment [2], -28.1% (inactive); in experiment [3] it was -10.3% (inactive); in experiment [4], -86.7% (inactive); in experiment [5], -35% (inactive); in experiment [6], 11.3% (inactive).

Regarding `CC(CC(C)(C)[N-]CC[O-])=NCCO.O=[N+]([O-])O.[Cu+2]`, the growth inhibition was 10.7% (inactive) in experiment [1]; 20.2% (inactive) in experiment [2]; -5.7% (inactive) in experiment [3]; -0.05% (inactive) in experiment [4]; 26.2% (inactive) in experiment [5]; 18.7% (inactive) in experiment [6].

As to `CCOC(=O)C(=O)CC(=O)[C@H]1CC[C@H]2[C@@H]3CC[C@@H]4C[C@H](O)CC[C@]4(C)[C@H]3C(=O)C[C@]12C`, the growth inhibition in experiment [1] is 30.6% (inactive); in experiment [2], 15.3% (inactive); in experiment [3] it was 40.8% (inactive); in experiment [4], 37.5% (inactive); in experiment [5], -3.8% (inactive); in experiment [6], 34.7% (inactive).

With `Brc1ccc(NP(Br)(c2ccccc2)(c2ccccc2)c2ccccc2)cc1`, the growth inhibition in experiment [1] is 52.8% (inactive); in experiment [2] it was 5.6% (inactive); in experiment [3], 58% (inactive); in experiment [4], 11.8% (inactive); in experiment [5], 11.9% (inactive); in experiment [6], 20.1% (inactive).

`Cc1c[n+]2ccc3ccccc3c2c2ccccc12`: the growth inhibition in experiment [1] is -3.9% (inactive); in experiment [2], -10.9% (inactive); in experiment [3] it was -8.65% (inactive); in experiment [4], -78.2% (inactive); in experiment [5], -3.2% (inactive); in experiment [6], -11.7% (inactive).

Turning to `COc1ccccc1NC1=NCC(C)S1` (stereo unspecified), the growth inhibition in experiment [1] is -10.2% (inactive); in experiment [2] it was -15.2% (inactive); in experiment [3] it was -52% (inactive); in experiment [4], 24.4% (inactive); in experiment [5], -14.4% (inactive); in experiment [6], -2.1% (inactive).
